TTR transcr act – activators of transthyretin transcription | SH-SY5Y TTR promoter Gaussia luciferase, luminescence; 100% = recombinant luciferase protein wells | activation, % at 16.7 µM | 92,000 compounds, 1.3% hits | AID 1117267;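 active = activation above the mean of all tested compounds plus 3 SD, cut at about 9.5% in these data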;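 also: cells exposed to compounds for one day before reading; 0% = median of all test compound wells on the plate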
TTR inh HuH7 – decreases TTR transcription in HuH7 cells in activator counter-screen; AID 1117279; 1,100 compounds, 4% hits; shares compounds with TTR transcr act; HuH7 TTR promoter-Gaussia luciferase reporter, luminescence; inhibition, % at 16.7 µM;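 active = average inhibition above the solvent-only control wells' mean plus 3 SD, cut at about 15% in these data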;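 also: 0% = cells with DMSO only and 100% = cells with inhibitor control FD; inhibitors lower well luminescence so higher value means more inhibition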
TTR up confirm – human TTR transcription activation, confirmation; AID 1117280; 1,100 tested, under 10 active; SHSY5Y TTR promoter Gaussia luciferase, luminescence; 100% = purified Lucia enzyme wells, no cells; activation, % at 16.7 µM; shares compounds with TTR transcr act;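 active = mean activation above a set limit taken from the earlier primary screen, cut at about 11% in these data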;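 also: 0% = DMSO-treated cells and 100% = recombinant Lucia luciferase without cells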
* hit, by the source's call. Many of the other results were omitted from the sample, so hits are more common in it than they were.

SMILES	TTR transcr act	others
CCCC(C)C(=O)NC1CCCCN(Cc2ccccc2C)C1=O (configuration not stated)	2.2
CC(=O)C(Sc1ccc2nnc(-c3ccncc3)n2n1)C(C)=O	-0.4
Cc1ccc(S(=O)(=O)N2CCCN(S(=O)(=O)c3ccc4c(c3)OCCO4)CC2)cc1	2.5
N#Cc1ccccc1S(=O)(=O)NC(=O)[C@H]1O[C@@H](n2cnc3c(N)ncnc32)[C@H](O)[C@@H]1O	-0.5
COc1ccc(/C=C(/C#N)C(=O)Nc2cc(C)ccc2C)cc1C(=O)O	-1.0
CC(C)(C)NC(=O)C(c1ccc(C(F)(F)F)cc1)n1c(=O)c(-c2ccccc2)nc2ccccc21 (configuration not stated)	8.6
c1ccc2cc(Cn3ccc4ccc(-c5ccc6ccn(Cc7ccc8ccccc8c7)c6c5)cc43)ccc2c1	0.5
O=C(NC(=O)c1ccccc1F)OCc1ccc(Cl)cc1Cl	19.8*	TTR inh HuH7=-14.2;TTR up confirm=0.6
CN(C)S(=O)(=O)c1ccc(C(=O)NCC(=O)N/N=C/c2cccs2)cc1	4.5
CC(C)NC(=O)c1onc(CSc2ccc(F)cc2)c1C(=O)O	2.5
CC(C)(C)c1cc(NC(=O)Nc2ccccc2OC(F)(F)F)no1	0.1
Cc1ccc(S(=O)(=O)NCCC(C)C)cc1[N+](=O)[O-]	1.4
CC(C)C[C@H](NC(=O)N1CC(=O)Nc2ccccc21)C(=O)N[C@H](Cc1c[nH]c2ccccc12)C(=O)O	1.6
Cc1ccccc1NCC(=O)N/N=C\c1ccc2c(c1)OCO2	-2.0
CCOc1ccc(N(CC(=O)NCCSCc2ccco2)S(=O)(=O)c2ccc(F)cc2)cc1	-1.4
CN(C)C(CNC(=O)C1CCCN(C(=O)c2ccc(Cl)cc2)C1)c1ccco1 (configuration not stated)	0.0
COc1ccc([N+](=O)[O-])c(OC)c1C(=O)NC(=O)Nc1c(F)cc(F)cc1F	126.5*	TTR inh HuH7=-7.0;TTR up confirm=0.0
CCOc1ccc(-c2nnn(CC(=O)N3CCCC(C)C3)n2)cc1 (configuration not stated)	-0.3
O=c1c2cc3cc4c(cc3nc2ncn1Cc1cccnc1)OCO4	18.2*	TTR inh HuH7=-10.1;TTR up confirm=2.0
Brc1cccc(CNn2cnnc2)c1	0.0
COc1ccc(C(=O)NCC(=O)OCC(=O)NCc2cccs2)cc1	0.3
CS/C(=C\[N+](=O)[O-])Nc1ccc(OC(F)(F)F)cc1	-2.0
CCOc1ccc(OCCCN(C)C)cc1	2.5
CCOC(=O)N1CCN(C(=O)Cn2nc(C)c3sc4ccccc4c3c2=O)CC1	-1.5
Cc1ccc(-c2cn(CCN)c(-c3ccncc3)n2)cc1	2.0
SMILES	TTR transcr act	others
CCOc1ccccc1NC(=O)Cc1coc2cc(C)ccc12	14.2*	TTR inh HuH7=-25.4;TTR up confirm=2.1
COc1ccc(CN(CC2CCC(C(=O)O)CC2)C(=S)Nc2ccc(C)c(Cl)c2)cc1 (configuration not stated)	0.1
Cc1cccc(N2CCN(C(=S)NC3CCCCC3)CC2)c1C	12.2*	TTR inh HuH7=11.9;TTR up confirm=0.6
CCOC(=O)c1sc(Nc2ccc(Br)cc2)nc1C	-5.1
O=C(COc1ncnc2ccccc12)Nc1cc([N+](=O)[O-])ccc1Cl	38.3*	TTR inh HuH7=-4.3;TTR up confirm=-0.3
Cc1ccc(CC(=O)NCc2ccc3c(c2)OCO3)cc1	-1.0
CCOC(=O)C1(C)CCN1C(=O)Cc1ccc(OC)cc1 (configuration not stated)	5.0
CCC(CC)n1c(C)cc(=O)n1C(CC)CC	-0.3
COc1ccc(C(=O)/C=C2/c3ccccc3CC(C)(C)N2C)cc1OC	-2.5
Cc1cccc(CSc2nc3c(cc2C#N)CCC3)c1	-2.2
COc1ccccc1N1CCN(C(=O)C(CC(C)C)NC(=O)C2CCCCC2)CC1 (configuration not stated)	21.4*	TTR inh HuH7=-9.7;TTR up confirm=-0.2
CC(=O)c1csc(Nc2ccccc2Cl)n1	12.2*	TTR inh HuH7=-13.4;TTR up confirm=-0.2
CC(NC(=O)c1cc2ccc(C(F)(F)F)cc2nc1N)c1cccc2ccccc12 (configuration not stated)	3.3
COc1ccc(-c2cn(CCO)c(-c3ccc(Cl)nc3)n2)cc1	-2.1
CCC(C)(C)NC(=O)C(c1cccs1)N(C(=O)c1ccn[nH]1)c1ccccc1 (configuration not stated)	0.9
CCOc1ccc(S(=O)(=O)n2ccc(C)n2)cc1	-3.7
O=S1(=O)CCN(CCc2ccccc2)CC1	2.0
Cc1ccc(S(=O)(=O)n2ccc(-c3cccc(OCc4c(F)cccc4Cl)c3)n2)cc1	-0.1
COc1ccc(Oc2nc(-c3ccccc3)ncc2S(=O)(=O)c2ccccc2)cc1	6.0
COc1ccc(C(=O)CSc2ncnc3nc[nH]c23)cc1	-1.0
CCSc1nnc([C@@H]2CCCN2C(=O)OC(C)(C)C)o1	1.2
c1cc2c(cc1C1=Nn3c(nnc3C3CCCCC3)SC1)OCO2	9.9*	TTR inh HuH7=30.4*;TTR up confirm=-0.6
CC(C)(C)OC(=O)CNC(=O)c1[nH]cnc1C(=O)NCC(=O)OCc1ccccc1	-0.4
COc1ccc(-c2nc(NC(=O)Cn3c(=O)oc4ccccc43)sc2C)cc1	-1.8
COc1ccc(NC(=O)Nc2nnc(N3CCCCC3C)s2)cc1OC (configuration not stated)	-0.5
SMILES	TTR transcr act	others
COc1ccc2nnc(-c3ccc(C(F)(F)F)cc3)n2n1	-2.0
COCc1cc(C)nc(N2CCCCC2)c1C#N	-0.5
Cc1csc(NC(=O)CSc2nnc(-c3ccc(Cl)cc3)n2N)n1	44.4*	TTR inh HuH7=-33.8;TTR up confirm=0.3
COCCCNC(=O)C[C@@H]1C[C@@]2(C(=O)OC)CCCCC=C2N(CCc2ccc(OC)c(OC)c2)C1=O	35.5*	TTR inh HuH7=-4.9;TTR up confirm=1.4
Cc1nnc2n1CCCCC2	5.0
Cc1nn(-c2ccc(F)cc2)c2sc(C(=O)OC3CCOC3=O)cc12 (configuration not stated)	-1.7
COc1ccc(/C(O)=C2/C(=O)C(=O)N(CCCN3CCOCC3)C2c2ccc(N(C)C)cc2)cc1 (configuration not stated)	0.7
Cc1ccc(C(C)C)c(O)c1	3.5
CC(=O)Nc1cccc(NC(=O)Cc2nc(-c3ccccc3)sc2-c2ccc(C)cc2)c1	-2.2
COc1cccc(NC(=O)CN(C)S(=O)(=O)c2ccc3c(c2)NC(=O)CS3)c1	1.6
COc1ccc(NC(=S)Nc2ccc(S(=O)(=O)N3CCCCC3)cc2)cc1	12.1*	TTR inh HuH7=12.4;TTR up confirm=-0.1
COc1cccc(Cn2c(Cn3c(-c4cnccn4)nc4ccccc43)nc3ccccc32)c1	2.2
CCOc1ccc(NC(=O)CN2C(=O)/C(=C3\SC(=S)N(C4CCS(=O)(=O)C4)C3=O)c3ccccc32)cc1 (configuration not stated)	4.4
COc1cc(C(=O)NC(=S)Nc2cccc3nc(C)ccc23)cc(OC)c1OC	3.1
O=C(Nc1ccccc1N1CCCCC1)c1cnccn1	2.0
COc1ccccc1-c1noc(CCC(=O)N2CCN(c3cc(C)ccc3C)CC2)n1	-2.5
NC(=O)C1CCN(c2nnnn2-c2ccccc2)CC1	10.2*	TTR inh HuH7=-13.2;TTR up confirm=-0.6
C[C@@H]1CN([C@@H](C)CO)C(=O)Cc2cc(NS(=O)(=O)c3ccccc3)ccc2O[C@H]1CN(C)Cc1ccncc1	0.6

Compound activity: PubChem BioAssay, The Scripps Research Institute Molecular Screening Center
